Cruzain inh noDet: blocks cruzain activity in detergent-free assay; P25779; purified cruzain, Z-FR-AMC fluorescence, no detergent; Potency, µM, for inactives: max response, negative = inhibition, actives largely listed as inhibitors; 200,000 tested, 2.3% active;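 also: plate controls were enzyme without inhibitor for no effect and buffer without enzyme for full effect; nearly all actives have a fitted effect of over 40% in size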
Target sequence (P25779 123-467 limits assumed): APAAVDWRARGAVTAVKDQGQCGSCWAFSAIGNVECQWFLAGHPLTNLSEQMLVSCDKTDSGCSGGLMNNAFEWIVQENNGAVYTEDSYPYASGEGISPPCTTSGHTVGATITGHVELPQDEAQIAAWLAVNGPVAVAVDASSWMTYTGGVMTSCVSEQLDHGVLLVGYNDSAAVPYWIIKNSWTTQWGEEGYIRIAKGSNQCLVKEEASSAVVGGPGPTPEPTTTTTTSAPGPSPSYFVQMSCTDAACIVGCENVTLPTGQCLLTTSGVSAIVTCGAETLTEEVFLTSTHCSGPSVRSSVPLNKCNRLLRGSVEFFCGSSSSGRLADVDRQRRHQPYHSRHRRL
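Detergent-free condition (0.00005% Triton X-100) in acetate buffer pH 5.5 with DTT. 1.5 nM enzyme and compound were pre-mixed 15 min, then 2 uM Z-FR-AMC substrate added; reaction progress from fluorescence change between first and third reads (60 s).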
Cruzain Triton: inhibitors of Trypanosoma cruzi cruzain with detergent | P25779 | purified cruzain, Z-FR-AMC fluorescence, 0.01% Triton | Potency, µM, without a hit: max response, negative = inhibition, actives largely listed as inhibitors | 200,000 tested, 0.43% active | AID 1478;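 also: plate controls were neutral wells for no effect and buffer without enzyme for full effect; nearly all actives have a fitted effect of over 40% in size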
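Cysteine protease activity tested under reducing, mildly acidic conditions (100 mM sodium acetate pH 5.5, 5 mM DTT) plus 0.01% Triton X-100. Cruzain 1.5 nM; substrate Z-FR-AMC 2 uM; 15 min compound preincubation at room temperature.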
* hit, by the source's call; ? = inconclusive. An excerpt weighted towards active compounds, which were near 2.6% of everything screened. Calls follow the shape of the dose curve; as a rule, active = well fitted curve in the direction sought with a large enough effect; inconclusive = small, poorly fitted or top-dose-only effect, or another doubt; inactive = no such curve, though single readings can be large; an effect the other way counts as inactive or inconclusive. Potency is read from the fitted curve at half-maximal effect.

SMILES | Cruzain inh noDet | Cruzain Triton
Cc1ccc2c(c1)N(C(=O)N1CCC(C(=O)NCc3cccs3)CC1)CC(C)O2 (configuration not stated) | 8% | -4%
C/C(=N\NC(=O)c1cc(Cl)ccc1O)c1ccc(Br)s1 | 10µM* | -6%
COc1ccc(C(C)NC(=O)c2ccccc2)cc1 (configuration not stated) | -3% | -1%
N#Cc1ccccc1NC(=O)C(=O)NCC(c1cccnc1)N1CCN(c2ccccc2)CC1 (configuration not stated) | ? | -9%
COc1cc(/C=N/NC(=S)Nc2cccc(S(=O)(=O)N(C)C)c2)ccc1O | -8% | -18%
Cc1cccc(N2CCN(C(=O)CN3C(=O)COc4ccc(S(=O)(=O)N5CCC(C)CC5)cc43)CC2C)c1 (configuration not stated) | ? | -7%
CCOC(=O)c1cccc(Nc2ccc3cc(S(=O)(=O)N4CCCCC4)ccc3n2)c1 | 25µM* | -4%
OCCCc1nc2ccccc2n1CCOc1ccccc1 | -10% | 2%
C=CCn1c(SCc2cc(C(C)=O)ccc2OCC)nc2ccccc2c1=O | ? | 14µM*
Cn1c(O)c(C2=c3ccccc3=NC2=O)sc1=Nc1ccc(Cl)cc1 | 25µM* | -10%
CCCCN(CCCNC(=O)CN1N=C(c2ccccc2)CCC1=O)c1ccccc1 | ? | -1%
CC12CC[C@@H]3c4ccc(OP(=O)(O)O)cc4CCC3C1CCC2=O (some centres not stated) | 4% | 11%
COc1ccc(Br)cc1C1Sc2ccccc2NC2=C1C(=O)c1ccccc12 (configuration not stated) | 16µM* | -2%
O=[N+]([O-])c1cc(-c2nc(-c3ccncc3)no2)ccc1NCc1ccccc1 | 9% | -4%
COc1ccc(N2C(=O)CS(=O)(=O)C23C(=O)N(Cc2c(F)cccc2Cl)c2ccccc23)cc1 (configuration not stated) | 7.9µM* | -3%
COc1cc2oc(=O)cc(-c3cccc(-c4ccc(C(C)=O)cc4)c3)c2c(OC)c1OC | 19% | 2%
O=C(N/N=C/c1cccc([N+](=O)[O-])c1)c1cc(-c2ccc3c4c(cccc24)CC3)n[nH]1 | 7.9µM* | -5%
CCc1ccc(NC(=O)C2CCN(S(=O)(=O)c3ccc4[nH]c5c(c4c3)CCCCC5)CC2)cc1 | 10µM* | 1%
O=C1c2c(O)ccc([N+](=O)[O-])c2C(=O)c2c([N+](=O)[O-])ccc(O)c21 | -11% | 1%
Cc1cc(C)cc(NC(=O)CN(c2cccc(C)c2C)S(=O)(=O)c2ccccc2)c1 | ? | -7%
CCC(=O)Nc1ccc2c(c1)C(=O)c1ccccc1C2=O | 7% | -7%
Cc1[nH]c2c(ccc3ccccc32)c1C1C(CCN)C1(C)C (configuration not stated) | 10µM* | -2%
O=C(CCCCCn1c(=O)c2sccc2n(CC(=O)Nc2cccc(Cl)c2)c1=O)NCc1ccc2c(c1)OCO2 | -19% | -2%
CC(=O)c1ccc(NC(=O)CSc2nc(-c3cccc(F)c3)nc3c2c(=O)n(C)c(=O)n3C)cc1 | -1% | 3%
CCOc1ccc(NC(=O)C2CCCN(c3ccc(Sc4ccc(C)cc4)nn3)C2)cc1 (configuration not stated) | 10% | 1%
SMILES | Cruzain inh noDet | Cruzain Triton
Cc1ccc(Cn2c(=O)c3c(nc4n3CCN4c3cc(C)cc(C)c3)n(C)c2=O)cc1 | 3% | -1%
Cn1c(O)c(N=NC(=O)c2cc(-c3cccs3)nc3ccccc23)c2ccccc21 | 10µM* | -1%
O=C(N/N=C/c1cn(-c2cccs2)nc1-c1ccccc1)c1ccccc1Br | ? | -4%
O=C1CSC(c2cn(-c3ccccc3)nc2-c2cc3ccccc3oc2=O)N1Cc1ccco1 (configuration not stated) | ? | 28µM*
COc1cccc(CN2C(=O)C3(SCC(=O)N3c3ccc(C(C)C)cc3)c3ccccc32)c1 (configuration not stated) | ? | -6%
C/C(=N/NC(=O)c1ccc(C)s1)c1cccc(NC(=O)COc2ccc(Cl)cc2Cl)c1 | 13µM* | -1%
CCn1c2ccccc2c2nnc(SCCN3CCCCC3)nc21 | -1% | -7%
Cc1ccc(C(=O)N2CCN(c3ccc(Cl)cc3)CC2)cc1 | -7% | 1%
CC1=C(C(=O)Nc2ccccc2C)C(c2ccncc2)n2nc(SCc3ccccc3)nc2N1 (configuration not stated) | -16% | 0%
Cc1cccc(NC(=O)CSc2nnc(NC(=O)CN3CCCCC3)s2)c1 | -14% | -4%
CCCOc1ccccc1NC(=O)CC1Nc2ccccc2NC1=O (configuration not stated) | 13µM* | -4%
O=C(COC(=O)CCCNC(=O)c1ccc(Cl)cc1)Nc1cc(Cl)c(Cl)cc1Cl | -4% | -12%
